Measured values as given in PubChem BioAssay AID1159580 (chemical genetic matrix, 2015).
Out of some 5,500 compounds screened, about 2,000 (36%) were called active. Roughly 18% stayed inconclusive and do not appear here. No stated cut-off is given here; in the data, active means normalized growth mostly below about 0.91 (no sharp cut-off); inconclusive means no clear call, values can overlap the other calls; inactive means mostly above about 0.92. The list shows a part of the results.

Assay: chemical genetic growth profiling, strain panel (AID 1159580);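 further: tested at 20 µM; growth read once vehicle control cultures reached saturation at 30 °C; 1 = growth at the plate median or of vehicle wells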
Conditions: S. cerevisiae deletion strains, growth OD

Measured: normalized growth

Cc1ccc(C)c(OCCCC(C)(C)C(=O)O)c1
inactive: locus YJR066W, strain TOR1, stronger effect = lower value 0.834 | locus YJR075W, strain HOC1, stronger effect = lower value 0.937 | locus YKL160W, strain elf1, stronger effect = lower value 0.968 | locus YKL190W, strain CNB1, stronger effect = lower value 0.962 | locus YKR026C, strain gcn3, stronger effect = lower value 0.976 | locus YKR091W, strain srl3, stronger effect = lower value 0.979 | locus YLL001W, strain dnm1, stronger effect = lower value 0.975 | locus YLL026W, stronger effect = lower value 0.976 | locus YLL041C, strain sdh2, stronger effect = lower value 0.98 | locus YLR027C, strain aat2, stronger effect = lower value 0.969 | locus YLR058C, strain SHM2, stronger effect = lower value 0.956 | locus YLR102C, strain apc9, stronger effect = lower value 0.949 | locus YLR221C, strain rsa3, stronger effect = lower value 0.959 | locus YLR258W, strain gsy2, stronger effect = lower value 0.942 | locus YLR320W, strain mms22, stronger effect = lower value 0.919 | locus YLR330W, strain CHS5, stronger effect = lower value 0.932 | locus YLR342W, strain FKS1, stronger effect = lower value 0.965 | locus YLR357W, strain rsc2, stronger effect = lower value 1.1 | locus YLR370C, strain arc18, stronger effect = lower value 0.948 | locus YLR371W, strain rom2, stronger effect = lower value 0.942 | locus YLR384C, strain iki3, stronger effect = lower value 0.987 | locus YML016C, strain PPZ1, stronger effect = lower value 0.951 | locus YML120C, strain ndi1, stronger effect = lower value 0.942 | locus YML124C, strain tub3, stronger effect = lower value 0.934 | locus YMR058W, strain fet3, stronger effect = lower value 0.963 | locus YMR078C, strain ctf18, stronger effect = lower value 0.918 | locus YMR125W, strain sto1, stronger effect = lower value 1.03 | locus YMR129W, stronger effect = lower value 0.983 | locus YMR205C, strain PFK2, stronger effect = lower value 0.986 | locus YMR231W, strain pep5, stronger effect = lower value 0.964 | locus YNL067W, strain RPL9B, stronger effect = lower value 0.956 | locus YNL071W, strain lat1, stronger effect = lower value 0.945 | locus YNL183C, strain NPR1, stronger effect = lower value 0.843 | locus YNL209W, strain ssb2, stronger effect = lower value 0.99 | locus YNL233W, strain BNI4, stronger effect = lower value 0.935 | locus YNL248C, strain rpa49, stronger effect = lower value 1.02 | locus YNL322C, strain KRE1 (second series), stronger effect = lower value 0.992 | locus YNR049C, strain mso1, stronger effect = lower value 0.982 | locus YOL012C, strain htz1 0.759 | locus YOR001W, strain rrp6, stronger effect = lower value 0.953 | locus YOR061W, strain CKA2, stronger effect = lower value 0.926 | locus YOR069W, strain VPS5, stronger effect = lower value 0.971 | locus YOR070C, strain gyp1, stronger effect = lower value 0.973 | locus YOR080W, strain dia2, stronger effect = lower value 1.01 | locus YOR083W, strain WHI5, stronger effect = lower value 0.982 | locus YOR106W, strain vam3, stronger effect = lower value 0.959 | locus YOR136W, strain idh2, stronger effect = lower value 0.989 | locus YOR265W, strain rbl2, stronger effect = lower value 1 | locus YOR270C, strain vph1, stronger effect = lower value 0.961 | locus YOR290C, strain snf2, stronger effect = lower value 0.906 | locus YOR316C, strain cot1, stronger effect = lower value 0.939 | locus YPL051W, strain arl3, stronger effect = lower value 0.923 | locus YPL055C, strain LGE1, stronger effect = lower value 0.925 | locus YPL078C, strain atp4, stronger effect = lower value 0.975 | locus YPL106C, strain sse1, stronger effect = lower value 1.15 | locus YPL240C, strain hsp82, stronger effect = lower value 0.977 | locus YPL241C, strain CIN2, stronger effect = lower value 0.948
active: locus YKL009W, strain mrt4, stronger effect = lower value 0.437 | locus YKL068W, stronger effect = lower value 0.923 | locus YKL085W, strain MDH1 (second series), stronger effect = lower value 0.492 | locus YKL085W, strain MDH1, stronger effect = lower value 0.492 | locus YKR001C, strain vps1, stronger effect = lower value 0.644 | locus YLR039C, strain RIC1, stronger effect = lower value 0.469 | locus YLR113W, strain HOG1, stronger effect = lower value 0.752 | locus YLR262C, strain YPT6 (second series), stronger effect = lower value 0.706 | locus YLR262C, strain YPT6, stronger effect = lower value 0.509 | locus YLR268W, strain sec22, stronger effect = lower value 0.845 | locus YLR342W, strain FKS1 (second series), stronger effect = lower value 0.751 | locus YLR418C, strain cdc73, stronger effect = lower value 0.824 | locus YML032C, strain rad52, stronger effect = lower value 0.847 | locus YMR223W, strain ubp8, stronger effect = lower value 0.865 | locus YMR307W, strain GAS1, stronger effect = lower value 0.481 | locus YNL250W, strain rad50, stronger effect = lower value 0.578 | locus YNL271C, strain bni1, stronger effect = lower value 0.452 | locus YNL298W, strain CLA4, stronger effect = lower value 0.202 | locus YNL307C, strain MCK1, stronger effect = lower value 0.649 | locus YNR052C, strain pop2, stronger effect = lower value 0.775 | locus YOL147C, strain pex11, stronger effect = lower value 0.908 | locus YOR144C, strain elg1, stronger effect = lower value 0.907 | locus YOR184W, strain ser1, stronger effect = lower value 0.675 | locus YOR231W, strain MKK1, stronger effect = lower value 0.803 | locus YPL256C, strain CLN2, stronger effect = lower value 0.825 | locus YPR119W, strain clb2, stronger effect = lower value 0.93 | locus YPR141C, strain kar3, stronger effect = lower value 0.817 | locus YPR163C, strain tif3, stronger effect = lower value 0.857 | locus YPR167C, strain met16, stronger effect = lower value 0.914 | strain wtn01, stronger effect = lower value 0.877
